Measured values reported in PubChem BioAssay (NCATS).
Unmarked numbers belong to inactive results. Inconclusive results are not listed. Activity calls are given as the source filed them. Unless noted, calls come from the whole dose curve; as a rule, active = well fitted curve in either direction with a large enough effect (not every such curve was filed as active); inconclusive = small, poorly fitted or top-dose-only effect, or another doubt; inactive = flat fitted curve, though single readings scatter.

system: not listed separately; experiment: Stat Signaling Pathway (AID 446); conditions: ME-180 SIE beta-lactamase reporter, IL-6 stimulated, 5 h; series mostly up to 17.2 µM; activity, negative = inhibition: at the top concentration;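 note: ME-180 cervical cancer cells given 40 pM IL-6 alongside compound; SIE-controlled beta-lactamase reporter measured as 460/530 nm FRET emission ratio; % is set by controls: 0 for no effect and ±100 for the full control effect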
Method in brief: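 ME-180 SIE-bla cells; overnight plating; cpd + IL-6 40 pM, 5 h, 37 C; LiveBLAzer 2.5 h RT; 460/530 nm emission ratio. Normalized to 300 pM IL-6 and 125 nM JAK inhibitor controls.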

SMILES | activity, negative = inhibition | outcome
Cc1ncc(C[n+]2csc(CCO)c2C)c(N)n1 | 1.25% | –
N[C@H](CC(=O)O)C(=O)O | 18.6% [at 38 µM] | –
N[C@@H](Cc1cc(I)c(Oc2ccc(O)c(I)c2)c(I)c1)C(=O)O | 2.12% | –
CC(=O)Oc1cc(C(F)(F)F)ccc1C(=O)O | 5.53% | –
CC1(C)S[C@@H]2[C@H](NC(=O)C3(N)CCCCC3)C(=O)N2[C@H]1C(=O)O | -6.21% | –
Cn1cc(NC(=O)c2cc(NC(=O)c3cc(NC=O)cn3C)cn2C)cc1C(=O)NCCC(=N)N | 10.3% | –
O=C1NCCN1c1ncc([N+](=O)[O-])s1 | -7.76% | –
CCSc1ccc2c(c1)N(CCCN1CCN(C)CC1)c1ccccc1S2 | -7.41% | –
CC(=O)[C@H]1CC[C@H]2[C@@H]3C=CC4=CC(=O)CC[C@@]4(C)[C@H]3CC[C@]12C | -4.97% | –
CNC(=O)c1c(I)c(C(=O)NCC(=O)Nc2c(I)c(C(=O)O)c(I)c(C(=O)NCCO)c2I)c(I)c(N(C)C(C)=O)c1I | -6.57% | –
Cc1cc(C)c(NC(=O)C[C@H](CC(=O)O)c2cccc3ccccc23)c(C(=O)N2CCC3(CCCC3)CC2)c1 | -21.8% [at 38 µM] | –
CN(CCO)CC(O)Cn1cnc2c1c(=O)n(C)c(=O)n2C (stereo unspecified) (tested in a mixture with another compound) | 9.14% | –
Cn1nnnc1SCC1=C(C(=O)O)N2C(=O)[C@@H](NC(=O)[C@H](O)c3ccccc3)[C@H]2SC1 | -3.5% | –
Oc1ccc(/C=C/c2cc(O)cc(O)c2)cc1 | -18.1% | –
COc1cc(S(C)=O)ccc1-c1nc2ncccc2[nH]1 (stereo unspecified) | 0.345% | –
CN1CCc2c(c3ccccc3n2Cc2ccccc2)C1 | 4.54% | –
O=C(O)c1ccc(OCCn2ccnc2)cc1 | 6.49% | –
O=C(O)Cc1cc(I)c(Oc2ccc(O)c(I)c2)c(I)c1 | – | inactive
CCCOc1cc(N)ccc1C(=O)OCCN(CC)CC | 7.68% | –
O=P(O)(O)OP(=O)(O)O | -5.06% [at 7.69 µM] | –
CC(=O)N=c1sc(S(N)(=O)=O)nn1C | – | inactive
Nc1ccc(N=Nc2ccccc2)c(N)n1 | -16.4% | –
Cc1cccc(C)c1NC(=O)C1CCCCN1C (stereo unspecified) | 0.849% | –
O=C(O)CCC(=O)c1ccc(-c2ccccc2)cc1 | -3.69% | –
CCc1cn([C@H]2C[C@H](O)[C@@H](CO)O2)c(=O)[nH]c1=O | -4.25% | –
CCCC(CCC)C(=O)OC1C[C@H]2CC[C@@H](C1)[N+]2(C)C (stereo partly specified) | 3.53% | –
CCCCC(=O)O[C@H]1CC[C@H]2[C@@H]3CCc4cc(O)ccc4[C@H]3CC[C@]12C | -4.95% | –
CC(=O)Oc1cccc2c1C(=O)c1c(OC(C)=O)cc(C(=O)O)cc1C2=O | 9.11% | –

molecular target: Glucocorticoid receptor (Homo sapiens) (UniProt P04150); experiment: GR-GFP Redistribution (AID 450;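 active = compounds whose dose series gives a full or clear partial fitted curve of increased nuclear translocation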; note: potency is the fitted concentration of half-maximal effect); conditions: U2OS GR-GFP nuclear translocation, laser cytometry, 2 h
Sequence (P04150 whole entry, looked up): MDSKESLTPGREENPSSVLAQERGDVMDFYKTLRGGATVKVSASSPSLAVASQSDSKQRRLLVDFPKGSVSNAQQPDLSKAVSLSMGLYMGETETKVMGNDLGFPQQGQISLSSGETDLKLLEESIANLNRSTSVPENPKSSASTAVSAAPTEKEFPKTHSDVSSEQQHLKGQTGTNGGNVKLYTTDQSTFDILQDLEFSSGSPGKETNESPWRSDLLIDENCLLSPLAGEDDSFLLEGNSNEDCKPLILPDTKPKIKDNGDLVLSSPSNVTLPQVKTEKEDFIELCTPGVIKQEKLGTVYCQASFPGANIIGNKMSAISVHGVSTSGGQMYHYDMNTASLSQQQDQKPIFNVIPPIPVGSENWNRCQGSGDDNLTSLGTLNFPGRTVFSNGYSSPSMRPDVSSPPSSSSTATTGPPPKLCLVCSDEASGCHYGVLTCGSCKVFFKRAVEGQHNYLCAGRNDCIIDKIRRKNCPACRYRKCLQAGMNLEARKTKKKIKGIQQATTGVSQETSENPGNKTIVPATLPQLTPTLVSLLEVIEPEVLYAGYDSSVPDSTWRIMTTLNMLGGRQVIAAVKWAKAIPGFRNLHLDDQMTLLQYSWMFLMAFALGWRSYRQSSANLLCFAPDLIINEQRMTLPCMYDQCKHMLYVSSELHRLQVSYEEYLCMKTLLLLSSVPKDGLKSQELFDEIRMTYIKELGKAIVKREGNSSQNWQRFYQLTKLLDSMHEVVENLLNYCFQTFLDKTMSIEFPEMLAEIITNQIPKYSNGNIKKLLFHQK

SMILES | Potency [µM]
N[C@H](CC(=O)O)C(=O)O | > 46
C[C@@](Cc1ccc(O)c(O)c1)(NN)C(=O)O | > 46
N[C@@H](Cc1cc(I)c(Oc2ccc(O)c(I)c2)c(I)c1)C(=O)O | > 20.6
CC(=O)Oc1cc(C(F)(F)F)ccc1C(=O)O | > 20.6
CC1(C)S[C@@H]2[C@H](NC(=O)C3(N)CCCCC3)C(=O)N2[C@H]1C(=O)O | > 20.6
O=C1NCCN1c1ncc([N+](=O)[O-])s1 | > 20.6
Cc1cc(C)c(NC(=O)C[C@H](CC(=O)O)c2cccc3ccccc23)c(C(=O)N2CCC3(CCCC3)CC2)c1 | > 46
Cc1cc(-c2ccc(N=Nc3ccc4c(S(=O)(=O)O)cc(S(=O)(=O)O)c(N)c4c3O)c(C)c2)ccc1N=Nc1ccc2c(S(=O)(=O)O)cc(S(=O)(=O)O)c(N)c2c1O | > 46
Cn1nnnc1SCC1=C(C(=O)O)N2C(=O)[C@@H](NC(=O)[C@H](O)c3ccccc3)[C@H]2SC1 | > 20.6
COc1cc(S(C)=O)ccc1-c1nc2ncccc2[nH]1 (stereo unspecified) | > 20.6
O=C(O)c1ccc(OCCn2ccnc2)cc1 | > 20.6
O=C(O)Cc1cc(I)c(Oc2ccc(O)c(I)c2)c(I)c1 | > 20.6
CCCOc1cc(N)ccc1C(=O)OCCN(CC)CC | > 20.6
O=P(O)(O)OP(=O)(O)O | > 46
CC(=O)N=c1sc(S(N)(=O)=O)nn1C | > 20.6
COc1ccc(C[C@H](C)NC[C@@H](O)c2ccc(O)c(NC=O)c2)cc1 | > 46
Nc1ccc(N=Nc2ccccc2)c(N)n1 | > 20.6
Cc1cccc(C)c1NC(=O)C1CCCCN1C (stereo unspecified) | > 20.6
O=C(O)CCC(=O)c1ccc(-c2ccccc2)cc1 | > 20.6
CCc1cn([C@H]2C[C@H](O)[C@@H](CO)O2)c(=O)[nH]c1=O | > 20.6
CCCCC(=O)O[C@H]1CC[C@H]2[C@@H]3CCc4cc(O)ccc4[C@H]3CC[C@]12C | > 20.6
CC(=O)Oc1cccc2c1C(=O)c1c(OC(C)=O)cc(C(=O)O)cc1C2=O | > 20.6
CN1C(=O)OC(C)(C)C1=O | > 20.6
